# High-throughput results from PubChem BioAssay.
# Rows were chosen to be rich in hits. Some 2.3% of all compounds tested hit in one or more screens of this group.
# HTR2A ag = activates the mouse 5-HT2A serotonin receptor | P35363 | activation, % at 7.6 µM | 0.66% of 360,000 active | CHO-K1 mHTR2A beta-arrestin complementation, luminescence; percent of 30 µM serotonin response;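 active means activation above a run cutoff, the mean activation of all tested compounds plus 3 SD, cut at about 14% in these data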;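 further: 0% = plate median of compound wells and 100% = 30 µM serotonin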
# B2AR ag = activates human beta-2 adrenergic receptor causing internalization. Am2.2-beta2AR cells, FAP receptor internalization, flow cytometry. P07550. AID 504454. 0.43% of 340,000 active. response, % (concentration not given with the values);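 active means response above a set limit, near 3 SD of response in nonfluorescent compounds, cut at about 42% in these data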
# NTR1 agonist = activates human neurotensin receptor 1 | activation, % at 20 µM | AID 493036 | 0.17% of 330,000 active | NTR1-U2OS beta-arrestin-GFP spot imaging, agonist mode;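 active means activation at or above 40% of the spot to cytoplasm intensity ratio, with at least 20 cells analyzed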;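 further: 0% = DMSO without peptide and 100% = 100 nM NTR1 peptide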
# ABHD5-PLIN5 inh = ABHD5-PLIN5 protein interaction inhibition. Split G. princeps luciferase complementation, luminescence, 4 h. 0.78% of 360,000 active. inhibition, % at 4 µM. AID 602281;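 active means inhibition above the mean inhibition across every tested compound plus 3 SD, cut at about 22% in these data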;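 further: 0% = DMSO only wells and the 100% control is not disclosed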
# Target sequence (Q00G26 whole entry, looked up): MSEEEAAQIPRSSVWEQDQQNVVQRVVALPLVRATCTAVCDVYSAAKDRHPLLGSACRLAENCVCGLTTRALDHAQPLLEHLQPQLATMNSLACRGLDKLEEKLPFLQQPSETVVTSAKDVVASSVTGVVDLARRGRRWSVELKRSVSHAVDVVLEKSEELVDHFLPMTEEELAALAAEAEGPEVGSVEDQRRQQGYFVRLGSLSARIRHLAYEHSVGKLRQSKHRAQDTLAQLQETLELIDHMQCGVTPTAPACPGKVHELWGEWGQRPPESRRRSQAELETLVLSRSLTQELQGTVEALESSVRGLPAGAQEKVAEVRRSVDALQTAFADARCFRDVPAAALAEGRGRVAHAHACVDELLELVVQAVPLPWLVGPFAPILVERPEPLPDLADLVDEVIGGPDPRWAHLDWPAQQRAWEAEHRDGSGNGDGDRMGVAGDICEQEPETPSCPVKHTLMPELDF
# Target sequence (Q8WTS1 whole entry, looked up): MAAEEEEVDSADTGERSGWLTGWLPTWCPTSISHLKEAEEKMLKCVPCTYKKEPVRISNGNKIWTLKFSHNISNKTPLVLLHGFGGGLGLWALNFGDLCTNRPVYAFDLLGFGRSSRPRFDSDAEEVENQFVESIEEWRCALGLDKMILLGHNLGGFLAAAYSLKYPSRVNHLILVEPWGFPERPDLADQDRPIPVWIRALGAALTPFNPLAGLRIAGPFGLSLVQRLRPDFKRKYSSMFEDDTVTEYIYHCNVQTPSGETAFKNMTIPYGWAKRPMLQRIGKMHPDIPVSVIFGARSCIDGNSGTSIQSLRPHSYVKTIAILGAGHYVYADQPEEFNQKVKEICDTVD
# Exocytosis inh = blocks lytic granule exocytosis; TALL-104 LAMP-1 surface exposure, flow cytometry; cells stimulated with thapsigargin and PMA; 0.66% of 360,000 active; inhibition, % at 10 µM; AID 651702;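 active means inhibition above about 55%, limit read from the data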
# Active calls of the source: *; / = no result shown.
SMILES,HTR2A ag,B2AR ag,NTR1 agonist,ABHD5-PLIN5 inh,Exocytosis inh
CCCCCCCCCCOC(=O)Cn1c(COc2ccccc2)[n+](C)c2ccccc21,-6.7,7.8,30.7,11.8,65.9*
Cc1cc(=O)oc2c(N)nccc12,13.0,/,/,22.1*,4.4
CC(=O)N1CCc2cc(C(=O)CN3CCN(c4ccccc4F)CC3)ccc21,13.1,-8.8,-3.3,-5.6,0.2
C=C(C)c1cccc(C(C)(C)NC(=O)NCc2ccc(OC)c(OC)c2)c1,24.0*,-3.7,-0.9,-4.1,0.7
Cc1ccc(CN2CCSc3ccc(C(=O)NC4CCN(Cc5ccccc5)CC4)cc32)cc1,-9.3,27.9,2.9,3.9,32.0
CCC(=O)NC(c1cccs1)c1cc(Cl)c2ccccc2c1O (stereo not drawn),-2.8,-3.2,-0.3,-10.0,16.6
COC(=O)c1ccc(COc2ccc(/C=C(\C#N)c3nc4ccccc4[nH]3)cc2OC)o1,-0.4,42.9*,10.0,-2.0,-7.5
CN1C(=O)/C(=N/OC(=O)c2ccccc2)c2ccccc21,1.3,-6.3,0.1,12.4,87.4*
Nc1c(N2CCOCC2)cc(Cl)c2nonc12,2.9,45.7*,1.0,-12.5,-1.8
O=C(COc1cc2oc(=O)cc(-c3ccccc3)c2cc1Cl)NCc1ccccn1,0.8,-6.6,3.1,-0.3,-1.2
CCc1ccc(C2CC3C(CN2S(=O)(=O)c2ccc(C)cc2)C(=O)CC(c2ccc(CC)cc2)N3S(=O)(=O)c2ccc(C)cc2)cc1 (stereo not drawn),-2.0,/,/,-5.2,-0.8
FC(F)(F)c1cc(CCN2CCNC[C@H]2Cc2cccc3ccccc23)cc(C(F)(F)F)c1,-0.4,22.2,50.6*,0.5,15.0
CC(=O)Nc1ccccc1C,1.7,4.7,-1.4,-9.1,-2.6
CCOC(=O)C(=N/O)/C(C)=N/NC(=O)C(=O)Nc1cc(Cl)ccc1Cl,-7.3,1.8,0.2,-5.7,77.9*
CC(C)CNC(=O)C1(C)CCCN1C(=O)C(C)(C)Oc1ccc(Cl)cc1 (stereo not drawn),2.6,/,/,-2.1,-2.7
CC(=O)C(=Nc1ccccc1Cl)NNc1ccc(Cl)cc1,-5.0,-5.4,-0.3,-4.1,89.4*
CCc1ccccc1S(=O)(=O)c1c(C)cc(C)nc1Cl,4.4,0.6,0.4,-6.9,5.7
Cc1ccc2nsnc2c1S(=O)(=O)N(Cc1ccco1)Cc1cc2cccc(C)c2[nH]c1=O,1.9,15.3,5.3,-7.3,-1.1
Cc1cc(C)n(-c2nc(NC(C)(C)C)nc(NC(C)(C)C)n2)n1,6.2,-2.2,0.8,-4.7,1.8
O=c1[nH]c(NNC(=S)NC2CCCCC2)nc2c1C1(CCCC1)Cc1ccccc1-2,-1.8,68.3*,11.8,-0.2,12.3
CC(C)Cn1c(SCC(=O)NC2CC2)nc2ccccc21,11.9,/,/,-0.5,-2.9
CCOC(=O)[C@]12CCC=C1N(Cc1ccco1)C(=O)[C@H](CC(=O)NCCc1ccccc1OC)C2,1.3,/,/,7.0,-3.9
Cc1ccc(C(=O)Nc2cccc(C(=O)N3CCOCC3)c2)cc1Cl,1.9,7.3,2.4,1.6,-0.7
N#Cc1c(N2CCOCC2)nc(-c2ccco2)c2c1CCCC2,-6.0,4.3,5.2,23.1*,1.8
CCCCc1c(-c2cccc(F)c2)ncn1CCc1ccccc1OC,0.5,/,/,-4.0,35.0
SMILES,HTR2A ag,B2AR ag,NTR1 agonist,ABHD5-PLIN5 inh,Exocytosis inh
C=CCN1C(=O)/C(=C/c2ccsc2)SC1=S,0.1,43.7*,1.8,-0.9,-1.4
CC(OC(=O)C1CC1C)C(=O)Nc1ccc(Cl)cn1 (stereo not drawn),7.9,6.6,0.3,12.2,10.6
NNc1ccc2nncn2n1,0.8,-0.4,-0.5,-6.8,16.2
Cc1cc(C)c2c(=O)n(CC(=O)NCCCN3CCOCC3)sc2n1,10.4,-2.7,3.5,50.0*,5.1
CNC(=S)N/N=C/c1c2ccccc2c(Cl)c2ccccc12,-2.5,-13.2,-1.3,-6.3,56.5*
CCOC(=O)C1OC1(c1ccccc1)c1ccccc1 (stereo not drawn),5.7,8.6,/,0.1,2.4
CCOC(=O)c1cc(-c2ccccc2)sc1NC(=O)CSc1nnc(N)s1,-2.4,-7.4,16.9,-0.9,10.2
O=C(N/N=C/c1ccc(N2CCOCC2)o1)c1ccccc1[N+](=O)[O-],1.5,4.6,-0.3,21.7,7.3
CN1CCN(c2ccc(NC(=S)NC(=O)/C=C/c3ccco3)cc2)CC1,-11.0,-11.4,-0.5,-6.8,56.7*
